# In PubChem BioAssay AID368 (University of Pittsburgh Molecular Library Screening Center, 2006):
# In all, about 65,000 compounds went through this assay and about 85 (0.1%) were called active. No stated cut-off is given here; in the data, active means inhibition above about 50%; inactive means the rest. This excerpt belongs to a sample that is enriched for actives.
# Target: M-phase inducer phosphatase 2 (Homo sapiens) (UniProt P30305)
# Assay: inhibitors of Cdc25B phosphatase catalytic domain, primary screen, biochemical, OMFP fluorescence (AID 368)
# Details: recombinant Cdc25B, OMFP fluorescence Ex485/Em525; stronger effect = higher value;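 compounds tested at 10 µM final in the well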
# Sequence of M-phase inducer phosphatase 2 (Homo sapiens) (P30305 whole entry, looked up, the tested form may be a part): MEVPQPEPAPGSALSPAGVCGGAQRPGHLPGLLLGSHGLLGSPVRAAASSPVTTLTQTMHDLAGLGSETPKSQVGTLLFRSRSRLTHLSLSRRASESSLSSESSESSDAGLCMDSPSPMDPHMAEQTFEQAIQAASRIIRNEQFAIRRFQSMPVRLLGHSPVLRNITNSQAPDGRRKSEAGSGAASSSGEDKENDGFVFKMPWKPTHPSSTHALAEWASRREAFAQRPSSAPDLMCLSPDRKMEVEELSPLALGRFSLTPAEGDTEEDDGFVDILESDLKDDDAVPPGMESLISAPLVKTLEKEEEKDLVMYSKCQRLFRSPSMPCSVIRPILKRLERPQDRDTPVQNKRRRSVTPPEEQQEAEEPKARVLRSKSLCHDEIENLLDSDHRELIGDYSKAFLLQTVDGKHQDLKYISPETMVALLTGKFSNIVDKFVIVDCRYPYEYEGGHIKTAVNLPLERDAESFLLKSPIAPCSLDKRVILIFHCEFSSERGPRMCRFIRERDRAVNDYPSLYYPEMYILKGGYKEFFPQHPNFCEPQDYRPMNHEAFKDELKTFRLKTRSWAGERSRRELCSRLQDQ
row,SMILES,inhibition
1,Cc1ccc(S(=O)(=O)N2C3C=CC(C3)C2C(=O)O)cc1 (stereo unspecified),-0.599% (inactive)
2,COc1cc2cc(CN(CCN3CCCC3)C(=O)Nc3ccccc3Cl)c(=O)[nH]c2cc1OC,-1.08% (inactive)
3,CCN1C(=O)C(C(=O)NC(C)c2ccccc2)C2CC1(C)Oc1ccccc12 (stereo unspecified),-6.65% (inactive)
4,CCCC(=O)Nc1ccc(C(=O)NCCCn2ccnc2)cc1,2.06% (inactive)
5,Fc1ccccc1C(c1nnnn1Cc1ccc2c(c1)OCO2)N1CCN(Cc2ccccc2)CC1 (stereo unspecified),-4.84% (inactive)
6,O=C(NC1=NCCS1)c1ccc(Cl)s1,1.03% (inactive)
7,C=CCn1c(SCC(=O)NC23CC4CC(CC(C4)C2)C3)nc(O)cc1=O,2.29% (inactive)
8,NC(=O)CSC1=Nc2ccccc2C2=NC(CCC(=O)NCc3ccc(F)cc3)C(=O)N12 (stereo unspecified),-3.7% (inactive)
9,O=C(NC1(C(F)(F)F)N=C2SCCN2C1=O)c1ccco1 (stereo unspecified),0.794% (inactive)
10,Clc1ccccc1CSc1nnc(-c2ccco2)c(-c2ccco2)n1,-25.9% (inactive)
11,COc1ccc(CCNC(=O)c2cc(-c3ccc4c(c3)OCO4)on2)cc1OC,-4.69% (inactive)
12,C=CCNc1nnc(SCC(=O)N2CCCCC2)c2ccccc12,-10.6% (inactive)
13,Cc1nnc(SCC(=O)NCCOc2ccc(Cl)cc2)n1-c1ccccc1,-10.1% (inactive)
14,COc1ccc(N2CCN(C3CC(=O)N(c4ccc5c(c4)OCCO5)C3=O)CC2)cc1 (stereo unspecified),5.32% (inactive)
15,O=C(OCC(=O)c1cccs1)C1=COCCO1,-13.5% (inactive)
16,CCOc1cc(N2CCOCC2)c(OCC)cc1NC(=O)COc1cccc2cccnc12,-6.8% (inactive)
17,CS(=O)(=O)N(Cc1nc2sc3c(c2c(=O)[nH]1)CCCC3)C1CCCCC1,-20% (inactive)
18,NS(=O)(=O)c1ccc(NS(=O)(=O)/C=C/c2ccccc2)cc1,4.88% (inactive)
19,Cc1ncc(CC(=O)n2cc(C(=O)c3cc(Cl)ccc3O)cn2)s1,-7.5% (inactive)
20,Nc1ccc(SCCN2C(=O)c3ccccc3C2=O)cc1,3.47% (inactive)
21,COc1ccc(N2C(=O)CN=C2Nc2cccc(C)c2C)cc1OC,-17.1% (inactive)

row,SMILES,inhibition
1,CCOc1ccc(C(=O)Nc2cc(OC)ccc2OC)cc1,-1.04% (inactive)
2,CC(=O)OCc1cc2cc(C)ccc2[nH]c1=O,8.17% (inactive)
3,CCOC(=O)Cn1c(N)c(C(=O)OC)sc1=S,-11% (inactive)
4,Cc1cc(Cl)c(S(=O)(=O)NCc2cccnc2)cc1OCC(N)=O,-3.27% (inactive)
5,C/C(=C(\C#N)C(=O)NCCCN1CCOCC1)N(C)C,-7.37% (inactive)
6,CCOC(=O)CNC(=O)CN1C(=O)CCSc2ccccc21,-0.999% (inactive)
7,COC(=O)c1ccc(NC(=O)CSc2nnc(CNc3ccc(OC)cc3)n2C)cc1,-15.2% (inactive)
8,COc1ccc(N2CC(C)Cn3c2nc2c3c(=O)n(Cc3ccccc3F)c(=O)n2C)c(OC)c1 (stereo unspecified),2.66% (inactive)
9,COc1ccc(Cl)cc1NC(=O)c1oc(C)nc1C,-1.12% (inactive)
10,O=C(c1ccccc1)c1ccc2nc(N3CCCCC3)c3nncn3c2c1,-11.8% (inactive)
11,COCCCN1C(=O)c2ccc(C(=O)Nc3ccc(OC)cc3OC)cc2C1=O,-4.42% (inactive)
12,O=S(=O)(Nc1ccc2nc(-c3ccco3)[nH]c2c1)c1ccccc1,-8.83% (inactive)
13,c1ccc(CSc2nnc(-c3ccco3)c(-c3ccco3)n2)cc1,50.3% (active)
14,CC(=O)N1CCC(C(=O)Nc2nc(-c3ccccc3)ns2)CC1,-5.67% (inactive)
15,CC(C)c1ccc(N2CC(C(=O)Nc3nccs3)CC2=O)cc1 (stereo unspecified),3.74% (inactive)
16,CC1CN(C(=O)c2ccc3c(c2)OCO3)OC(c2ccccc2)O1 (stereo unspecified),-8.81% (inactive)
17,CC1(C)CC(=O)C=C(NCCCNC2CCCCC2)C1,-12.2% (inactive)
18,CC1CCCC(N2CCN(C(=O)c3ccc(F)cc3)CC2)C1 (stereo unspecified),-7.26% (inactive)
19,Cc1ccc(C)c(N(CC(=O)NCc2ccco2)C(=O)CCC(=O)Nc2ccccn2)c1,0.139% (inactive)
20,COc1ccc(-c2cc3n(n2)CCc2nc4ccccc4n2-3)cc1,-0.418% (inactive)
21,O=C(O)C1CC=C(Cl)CC1C(=O)NCc1ccccc1 (stereo unspecified),-4.83% (inactive)

row,SMILES,inhibition
1,CCCc1nc(N)nc2c1C(=O)CC(C)(C)C2,-1.09% (inactive)
2,CC(=O)c1c(C)c[nH]c1C,-2.46% (inactive)
3,COCCNC(=O)CN(C(=O)CCC(=O)Nc1cc(C)on1)c1ccc(C)cc1C,11.4% (inactive)
4,CC(NC(=O)Nc1ccccc1)c1ccccc1 (stereo unspecified),-11.4% (inactive)
5,COCCNC(=O)CSc1nc2c(n1-c1ccccc1)CCCC2,-0.327% (inactive)
6,COc1ccc(-c2noc(-c3cccc(OC)c3OC)n2)cc1OC,-12.3% (inactive)
7,Cc1ccsc1C(C(=O)NC1CCCCC1)N(C(=O)Cc1cccs1)C1CC1 (stereo unspecified),4.04% (inactive)
8,COc1cccc2c(C)c(C(=O)O)[nH]c12,50.5% (active)
9,Cc1ccnc(N2CCCC(C(=O)Nc3cc(F)ccc3C)C2)n1 (stereo unspecified),12.7% (inactive)
10,CCOC(=O)C(CC)Sc1ncnc2c1nnn2-c1ccc(F)cc1 (stereo unspecified),-12.7% (inactive)
11,CC1(C)C(=O)Nc2ccccc2N1C(=O)COC(=O)Cn1cnc2ccccc2c1=O,-9.58% (inactive)
12,N#Cc1ccc(COC(=O)Cn2nnc(-c3ccccc3)n2)cc1,-19.8% (inactive)
13,FC(F)(F)c1nnc2sc(-c3ccco3)nn12,6.19% (inactive)
14,O=C(C1CCN(c2nnc(-n3cccc3)s2)CC1)N1CCc2ccccc2C1,-4.75% (inactive)
15,c1ccc2c(NCC3CCCO3)nc(-c3ccncc3)nc2c1 (stereo unspecified),1.5% (inactive)
16,CC1Cc2ccccc2N1C(=O)Cn1cnc2ccccc2c1=O (stereo unspecified),-1.71% (inactive)
17,CC1OC2C(OC1C)N(S(C)(=O)=O)CCN2S(C)(=O)=O (stereo unspecified),-4.42% (inactive)
18,O=C(N1CCOCC1)N(Cc1ccccc1)c1ccccn1,-13.1% (inactive)
19,COc1cc(-c2nc(S(=O)(=O)c3ccc(Cl)cc3)c(N(C)C)o2)cc(OC)c1OC,-3.74% (inactive)
